# Hit rate of the full screen: of about 310,000 compounds, about 2,200 (0.71%) showed an effect of 50% or more. Effects have a minus sign here. This is one part of a sample in which strong results are shown more often than they occur.
# Target: human ether-à-go-go-related gene (hERG) potassium channel (human, UniProt Q12809)
# Assay: primary screen, population patch clamp on CHO cells stably expressing hERG; higher = less effect of the substance
# human ether-à-go-go-related gene (hERG) potassium channel, sequence (Q12809 whole entry, looked up): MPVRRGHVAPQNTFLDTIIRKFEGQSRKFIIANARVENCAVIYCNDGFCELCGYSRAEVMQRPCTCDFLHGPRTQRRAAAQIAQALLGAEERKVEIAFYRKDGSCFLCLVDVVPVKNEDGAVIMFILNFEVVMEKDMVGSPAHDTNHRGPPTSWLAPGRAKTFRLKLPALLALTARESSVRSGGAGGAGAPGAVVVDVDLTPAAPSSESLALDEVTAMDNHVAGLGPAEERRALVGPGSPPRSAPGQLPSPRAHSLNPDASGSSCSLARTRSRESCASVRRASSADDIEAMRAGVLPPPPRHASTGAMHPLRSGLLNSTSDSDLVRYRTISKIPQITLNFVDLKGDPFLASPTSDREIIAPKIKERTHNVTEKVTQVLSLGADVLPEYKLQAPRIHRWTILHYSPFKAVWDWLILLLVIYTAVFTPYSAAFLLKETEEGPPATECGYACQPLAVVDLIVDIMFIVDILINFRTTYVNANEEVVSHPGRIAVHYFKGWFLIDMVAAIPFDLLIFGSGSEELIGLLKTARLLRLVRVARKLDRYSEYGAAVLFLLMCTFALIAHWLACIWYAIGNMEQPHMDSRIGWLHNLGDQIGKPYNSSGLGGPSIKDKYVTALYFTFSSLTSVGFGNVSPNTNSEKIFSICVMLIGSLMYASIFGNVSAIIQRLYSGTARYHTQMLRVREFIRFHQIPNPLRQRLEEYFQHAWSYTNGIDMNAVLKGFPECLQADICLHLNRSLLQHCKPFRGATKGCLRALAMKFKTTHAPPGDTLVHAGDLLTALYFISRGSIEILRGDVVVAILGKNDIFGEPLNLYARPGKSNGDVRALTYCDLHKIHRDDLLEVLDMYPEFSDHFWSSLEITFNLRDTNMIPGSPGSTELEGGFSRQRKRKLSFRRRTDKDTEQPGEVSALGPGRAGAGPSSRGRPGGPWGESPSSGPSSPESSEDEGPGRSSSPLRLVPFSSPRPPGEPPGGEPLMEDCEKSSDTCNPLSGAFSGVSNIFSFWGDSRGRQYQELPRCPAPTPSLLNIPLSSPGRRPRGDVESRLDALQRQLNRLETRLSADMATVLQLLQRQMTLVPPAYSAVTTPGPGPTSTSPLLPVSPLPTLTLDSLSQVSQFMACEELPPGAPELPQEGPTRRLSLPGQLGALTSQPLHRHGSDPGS
row,SMILES,"hERG current change (%, negative = inhibition) at 1uM"
1,CCc1ccc(C(=O)c2cnc3ccc(OC)cc3c2N2CCN(CC)CC2)cc1,-46.6%
2,CCOC(=O)c1oc2cc(OCC(N)=O)ccc2c(=O)c1-c1ccc(OC)c(OC)c1,15.2%
3,CC(C)n1c(/C=C/[C@H](O)C[C@H](O)CC(=O)[O-])c(-c2ccc(F)cc2)c2ccccc21.[Na+],11.8%
4,Cc1ccc(CSCC(=O)NCc2cccs2)cc1,7.51%
5,Cc1ccc2[nH]c(=O)c(CN(CCCN(C)C)C(=O)Nc3ccc(F)cc3)cc2c1,-37%
6,O=C(N/C(=C\c1ccc([N+](=O)[O-])cc1)C(=O)N1CCCCC1)c1ccccc1,-73.2%
7,O=C(CSc1nc2[nH]c(=O)cc(O)c2s1)Nc1cccc(Br)c1,18.8%
8,COc1cc(Cl)cc(/C=C/c2ccc3ccccc3n2)c1OC(C)=O,16.6%
9,O=C(COC(=O)c1ccc2ncsc2c1)Nc1cc([N+](=O)[O-])ccc1Cl,7.27%
10,COc1ccc(N2CCN(C(=O)c3ccc(C)cc3)CC2)c([N+](=O)[O-])c1,-29.7%
11,OC(COCc1ccco1)CN1CCN(C(c2ccccc2)c2ccccc2)CC1 (centres unmarked),-79.1%
12,O=S(=O)(Nc1nc(-c2ccccc2)cs1)c1cccc(C(F)(F)F)c1,10.5%
13,O=C(NCCCn1ccnc1)/C(=C\c1ccco1)NC(=O)c1ccco1,-10.8%
14,Cc1ccsc1C(=O)C1CCCN(Cc2cccn2-c2ccccn2)C1 (centres unmarked),-81.7%
15,CCN1CCN(c2ccc(S(=O)(=O)N3CCOCC3)cc2NC(=O)/C=C/c2ccc(C)cc2)CC1,-4.67%
16,CC(OC(=O)/C(C#N)=C/c1ccc(N(C)C)cc1)C(=O)NCc1ccco1 (centres unmarked),6.56%
17,CCCNCc1cc(Br)ccc1OCC(=O)NCCc1ccccc1,-10.7%
18,Cc1cccc(C(=O)NCC(=O)NC2CCC(C)CC2)c1 (centres unmarked),1.64%
19,COc1ccc(NC(=S)N2CCC(NC(=O)c3ccc(OC)cc3)CC2)cc1,11.3%

row,SMILES,"hERG current change (%, negative = inhibition) at 1uM"
1,Cc1cc(/C([O-])=C(/C(=S)Nc2ccccc2)[n+]2ccccc2)c(C)n1-c1ccccc1,9.1%
2,O=C(NCCN1CCN(S(=O)(=O)c2ccccc2)CC1)C(=O)Nc1ccc(F)cc1,8.68%
3,CCCc1cc(NCCCN2CCOCC2)n2c(nc3ccccc32)c1C#N,-37%
4,O=C(Nc1ccnn1C1CCN(Cc2cccc(F)c2F)CC1)C1CCCC1,8%
5,CCC(Sc1nc(N)c(NC(=O)c2ccc(OC)c(OC)c2)c(=O)[nH]1)C(=O)OC (centres unmarked),-5.41%
6,CCCSC1=C(C#N)C(c2ccc(Cl)cc2Cl)CC(=O)N1 (centres unmarked),11.8%
7,O=C(O)Cc1ccc(O)c(F)c1,4.7%
8,CSc1ccc(CN2CCC(Cc3ccccc3)CC2)cc1,-29.6%
9,CCCc1[nH]n(-c2ccc([N+](=O)[O-])cc2)c(=O)c1C=NCCCn1ccnc1,-50.1%
10,Cc1ccc(N2C(=O)C(CN3CCOCC3)C2c2ccccc2)cc1 (centres unmarked),-1.12%
11,CCC(C)(C(=O)NC1CCCCC1)N(CC1CCCO1)C(=O)c1ccccn1 (centres unmarked),-80.8%
12,Cl.O=C(COc1ccc(Br)cc1CNC1CCCC1)Nc1ccccc1,-28.2%
13,CC(C)C(=O)Nc1cccc(NC(=O)c2cccnc2)c1,-1.01%
14,Cc1ccccc1C(=O)N1CCC(C(=O)Nc2ccc(C)c(S(=O)(=O)N3CCCCC3)c2)CC1,2.28%
15,COc1ccc(-c2[nH]ncc2CN2CCCC(C(=O)c3cccc(OC)c3)C2)cc1 (centres unmarked),-29.5%
16,CCCCCCCN1C2=NCCN2c2ccccc21.Cl,-60.7%
17,CSCC[C@H](NC(=O)c1ccc(Cl)c(S(=O)(=O)N2CCCC2)c1)c1nc2ccccc2[nH]1,-1.71%
18,O=C1c2ccc3c4c(ccc(c24)C(=O)N1NC(=O)C(F)(F)F)CC3,10.1%
19,COc1ccc(CN2CCN(C(C)C(=O)N3CCc4ccccc43)CC2)cc1OC (centres unmarked),-52.3%

row,SMILES,"hERG current change (%, negative = inhibition) at 1uM"
1,CCC(=O)c1ccccc1OCCN1CCN(CC)CC1.O=C(O)C(=O)O,-2.43%
2,CCOC(=O)c1cnc2ccccc2c1NCc1ccco1,-14.7%
3,COc1ccc(C(=O)C2CCCN(Cc3cc(Cl)ccc3O)C2)c(OC)c1 (centres unmarked),12.6%
4,COc1ccccc1NC(=O)c1nc[nH]c1C(=O)Nc1ccccc1OC,22.2%
5,CCOC(=O)C1CCN(c2c(N3CCCC(C(=O)OCC)C3)c(=O)c2=O)CC1 (centres unmarked),8.36%
6,NC(=O)c1nsc(C(=O)N(c2ccccc2F)C(C(=O)NCc2ccccc2)c2ccc(O)cc2)c1N (centres unmarked),8.51%
7,CC(C)c1csc(CN2CCN(Cc3ccccc3)C(CCO)C2)n1 (centres unmarked),10.1%
8,O=S(=O)(c1ccccc1)N1CCN(c2ccnc3cc(Cl)ccc23)CC1,-79.9%
9,CCC(=O)N(CCCN(C)C)c1nc(-c2cc(OC)ccc2OC)cs1.Cl,-8.76%
10,COc1ccc(NC(=O)CSc2nnc(Cc3ccc(C)cc3)c(=O)n2N)cc1OC,4%
11,COc1ccccc1N1CCN(C(=O)c2cn(C)c3ccc(S(=O)(=O)N4CCOCC4)cc3c2=O)CC1,13.1%
12,COc1ccc(-n2c(-c3ccc(Br)cc3)c[n+]3c2CCc2ccccc2-3)cc1.[Br-],-90.6%
13,CCOC(=O)Cn1c(=O)oc2cc(S(=O)(=O)N(C)c3cccc(C)c3)ccc21,-1.77%
14,Cc1cccn2c(=O)c3cc(C(=O)NC(C)C)c(=N)n(Cc4ccncc4)c3nc12,-67.2%
15,CCOC(=O)C1(CCOc2ccccc2)CCN(Cc2ccc(C)s2)CC1,-65.4%
16,O=C1/C(=C/c2cccc(Cl)c2)CSc2sccc21,16%
17,COc1ccc(NC(=O)c2cccn(CC=C(C)C)c2=O)cc1,11.5%
18,Cc1cc(C(=O)NC2CCCc3c2cnn3-c2ccc(C(C)(C)C)cc2)nn1C (centres unmarked),16.5%

# — publication PMC4336329 (PLoS ONE, 2015)
